Drawing on publication PMC7862700, “An all-to-all approach to the identification of sequence-specific readers for epigenetic DNA modifications on cytosine”, this text covers binding signal for seven sequences.

Common to all, as to experiment: DAPPL (digital affinity profiling via proximity ligation, sequencing); 10 mM Tris-HCl pH 7.5, 50 mM NaCl, 1 mM DTT, 4% glycerol, room temperature, 30 min; GST-TFs on glutathione beads, 16-mer random dsDNA library, 0.1% formaldehyde crosslink after washing; high values mean tight binding
What all share (conditions): protein: recombinant; tags: N-terminal GST; dsDNA, one strand shown

The target of one assay is T1, ERF (Homo sapiens, UniProt P50548 1-548).
T1 sequence: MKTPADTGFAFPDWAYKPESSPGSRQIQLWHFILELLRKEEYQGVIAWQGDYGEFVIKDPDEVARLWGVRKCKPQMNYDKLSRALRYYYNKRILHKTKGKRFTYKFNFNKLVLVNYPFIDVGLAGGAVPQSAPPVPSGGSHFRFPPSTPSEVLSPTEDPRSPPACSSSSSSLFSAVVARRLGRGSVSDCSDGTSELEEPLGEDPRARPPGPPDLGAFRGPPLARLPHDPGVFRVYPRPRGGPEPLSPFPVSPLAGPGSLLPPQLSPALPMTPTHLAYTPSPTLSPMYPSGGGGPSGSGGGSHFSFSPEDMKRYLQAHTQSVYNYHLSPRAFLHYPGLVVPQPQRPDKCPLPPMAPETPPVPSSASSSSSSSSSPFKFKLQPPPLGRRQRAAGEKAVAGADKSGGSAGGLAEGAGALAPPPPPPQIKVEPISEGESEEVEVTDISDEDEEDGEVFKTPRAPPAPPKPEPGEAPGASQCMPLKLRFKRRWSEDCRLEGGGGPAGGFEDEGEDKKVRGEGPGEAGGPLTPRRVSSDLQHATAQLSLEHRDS
In short, it runs like this: (§1)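 Human transcription factors fused to GST were expressed in yeast, captured on glutathione beads, given DNA barcodes and pooled with a GST-only negative control. Pools were incubated with 200 nmole of a 16-mer random double-stranded DNA library in Tris/NaCl/DTT/glycerol buffer at room temperature for 30 min. They were then washed, crosslinked with 0.1% formaldehyde, proximity-ligated (BsaI/T4 ligase, 1 h, 37 °C), PCR-amplified and sequenced on an Illumina NextSeq500. Binding signal is each 6-mer's read frequency for a factor divided by its frequency for the GST control.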

Another assay addresses T2, ETV3L (Homo sapiens, UniProt Q6ZN32 1-361).
T2 sequence: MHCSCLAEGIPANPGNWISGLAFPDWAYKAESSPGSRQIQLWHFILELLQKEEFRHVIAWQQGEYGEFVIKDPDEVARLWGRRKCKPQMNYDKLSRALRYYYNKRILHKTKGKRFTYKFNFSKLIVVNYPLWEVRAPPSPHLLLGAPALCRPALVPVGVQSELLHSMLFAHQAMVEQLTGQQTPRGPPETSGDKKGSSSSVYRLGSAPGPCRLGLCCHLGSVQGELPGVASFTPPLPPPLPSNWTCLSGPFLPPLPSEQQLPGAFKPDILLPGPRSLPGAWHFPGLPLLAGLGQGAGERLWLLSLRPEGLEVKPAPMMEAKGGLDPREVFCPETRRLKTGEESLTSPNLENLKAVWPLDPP
In short, it runs like this: as §1

The next assay deals with T3, ETS2 (Homo sapiens, UniProt P15036 1-469).
T3 sequence: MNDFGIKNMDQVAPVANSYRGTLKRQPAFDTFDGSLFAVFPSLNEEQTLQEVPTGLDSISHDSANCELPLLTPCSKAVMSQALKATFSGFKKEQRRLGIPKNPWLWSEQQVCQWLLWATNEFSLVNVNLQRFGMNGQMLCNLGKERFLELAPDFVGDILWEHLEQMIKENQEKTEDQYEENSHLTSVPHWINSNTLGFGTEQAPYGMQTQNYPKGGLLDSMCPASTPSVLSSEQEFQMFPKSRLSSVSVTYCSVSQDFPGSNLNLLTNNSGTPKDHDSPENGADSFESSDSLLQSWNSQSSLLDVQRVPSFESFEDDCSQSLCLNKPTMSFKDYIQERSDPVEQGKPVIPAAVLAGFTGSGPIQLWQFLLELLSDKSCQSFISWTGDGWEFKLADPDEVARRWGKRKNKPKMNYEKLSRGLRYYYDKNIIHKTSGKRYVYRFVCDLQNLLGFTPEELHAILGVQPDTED
In short, it runs like this:
as §1

In another assay the target is T4, SPDEF (Homo sapiens, UniProt O95238 1-335).
T4 sequence: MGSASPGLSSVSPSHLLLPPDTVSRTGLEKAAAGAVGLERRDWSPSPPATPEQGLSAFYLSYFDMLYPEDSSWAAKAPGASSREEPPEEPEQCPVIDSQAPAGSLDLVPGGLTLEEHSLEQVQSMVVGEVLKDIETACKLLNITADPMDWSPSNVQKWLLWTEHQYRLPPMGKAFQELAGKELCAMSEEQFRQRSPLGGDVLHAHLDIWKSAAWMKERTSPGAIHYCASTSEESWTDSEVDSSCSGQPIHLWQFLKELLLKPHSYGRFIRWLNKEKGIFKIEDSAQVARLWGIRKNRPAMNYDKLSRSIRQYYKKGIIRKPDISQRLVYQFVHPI
In short, it runs like this:
as §1

The target of another assay is T5, ETV7 (Homo sapiens, UniProt Q9Y603 1-341).
T5 sequence: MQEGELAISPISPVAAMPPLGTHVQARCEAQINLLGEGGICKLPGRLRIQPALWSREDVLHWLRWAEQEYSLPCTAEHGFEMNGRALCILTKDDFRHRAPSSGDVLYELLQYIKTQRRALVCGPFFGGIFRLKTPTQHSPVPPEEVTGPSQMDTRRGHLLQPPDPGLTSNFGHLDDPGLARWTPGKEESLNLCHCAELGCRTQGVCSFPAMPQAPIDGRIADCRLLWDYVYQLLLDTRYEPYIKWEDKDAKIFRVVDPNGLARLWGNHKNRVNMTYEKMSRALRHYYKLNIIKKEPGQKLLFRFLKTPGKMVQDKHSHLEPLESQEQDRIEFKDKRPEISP
In short, it runs like this: as §1

The target of a further assay is T6, ELF5 (Homo sapiens, UniProt Q9UKW6-2 1-255).
T6 sequence: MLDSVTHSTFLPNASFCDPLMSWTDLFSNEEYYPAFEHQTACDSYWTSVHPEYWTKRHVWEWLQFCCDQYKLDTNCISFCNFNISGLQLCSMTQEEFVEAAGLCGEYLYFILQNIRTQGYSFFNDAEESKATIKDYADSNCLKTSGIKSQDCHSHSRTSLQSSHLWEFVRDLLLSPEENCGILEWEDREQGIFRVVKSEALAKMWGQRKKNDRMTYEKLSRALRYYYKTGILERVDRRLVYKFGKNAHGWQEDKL
In short, it runs like this:
as §1

In another assay the target is T7, ETV3 (Homo sapiens, UniProt P41162-2 1-143).
T7 sequence: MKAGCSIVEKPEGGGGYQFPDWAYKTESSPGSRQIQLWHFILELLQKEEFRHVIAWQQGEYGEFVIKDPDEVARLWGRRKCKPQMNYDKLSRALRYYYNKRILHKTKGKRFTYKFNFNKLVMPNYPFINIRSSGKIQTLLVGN
In short, it runs like this:
as §1

For a further assay, the target named is ETV6 (Homo sapiens, UniProt P41212 1-452). In short, it runs like this:
as §1

Sequence of ETV6 (P41212 whole entry): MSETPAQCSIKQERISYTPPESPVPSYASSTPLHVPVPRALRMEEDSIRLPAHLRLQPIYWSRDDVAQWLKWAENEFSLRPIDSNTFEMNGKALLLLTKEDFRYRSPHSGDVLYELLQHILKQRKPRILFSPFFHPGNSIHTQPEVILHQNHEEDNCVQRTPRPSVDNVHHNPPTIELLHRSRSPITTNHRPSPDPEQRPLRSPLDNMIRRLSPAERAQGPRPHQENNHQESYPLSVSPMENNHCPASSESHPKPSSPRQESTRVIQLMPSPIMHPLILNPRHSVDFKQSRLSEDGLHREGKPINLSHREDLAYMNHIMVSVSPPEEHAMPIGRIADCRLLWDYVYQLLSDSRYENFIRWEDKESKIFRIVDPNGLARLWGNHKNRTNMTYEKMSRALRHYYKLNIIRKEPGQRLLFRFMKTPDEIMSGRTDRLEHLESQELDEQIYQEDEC

As to CAACCT, the binding signal with ERF was 1.26 fold enrichment (6-mer frequency, TF over GST control); with ETV3L it was 1.13 fold enrichment (6-mer frequency, TF over GST control); with ETS2, 1.2 fold enrichment (6-mer frequency, TF over GST control); with SPDEF, 1.19 fold enrichment (6-mer frequency, TF over GST control); with ETV7, 1.09 fold enrichment (6-mer frequency, TF over GST control); with ELF5, 1.2 fold enrichment (6-mer frequency, TF over GST control). For the same sequence, the binding signal with ETV3 was 1.1 fold enrichment (6-mer frequency, TF over GST control); with ETV6, 1.18 fold enrichment (6-mer frequency, TF over GST control).
Regarding AACGTC, the binding signal was 1.01 fold enrichment (6-mer frequency, TF over GST control) in the assay with ERF; 1.03 fold enrichment (6-mer frequency, TF over GST control) with ETV3L; 1.14 fold enrichment (6-mer frequency, TF over GST control) in the assay with ETS2; 1.11 fold enrichment (6-mer frequency, TF over GST control) in the assay with SPDEF; 1.11 fold enrichment (6-mer frequency, TF over GST control) with ETV7; 1.1 fold enrichment (6-mer frequency, TF over GST control) in the assay with ELF5. Besides, the binding signal with ETV3 was 1.07 fold enrichment (6-mer frequency, TF over GST control); with ETV6, 1.05 fold enrichment (6-mer frequency, TF over GST control).
For GCTGTT, the binding signal with ERF is 1.08 fold enrichment (6-mer frequency, TF over GST control); in the assay with ETV3L it was 1.1 fold enrichment (6-mer frequency, TF over GST control); with ETS2 it was 1.09 fold enrichment (6-mer frequency, TF over GST control); with SPDEF it was 1.08 fold enrichment (6-mer frequency, TF over GST control); with ETV7, 1.21 fold enrichment (6-mer frequency, TF over GST control); with ELF5 it was 1.04 fold enrichment (6-mer frequency, TF over GST control). Moreover, the binding signal in the assay with ETV3 was 1.15 fold enrichment (6-mer frequency, TF over GST control); in the assay with ETV6, 1.03 fold enrichment (6-mer frequency, TF over GST control).
Consider GTTCAT, for which the binding signal with ERF was 1.11 fold enrichment (6-mer frequency, TF over GST control); in the assay with ETV3L it was 1.16 fold enrichment (6-mer frequency, TF over GST control); in the assay with ETS2, 1.16 fold enrichment (6-mer frequency, TF over GST control); with SPDEF, 1.18 fold enrichment (6-mer frequency, TF over GST control); in the assay with ETV7 it was 1.05 fold enrichment (6-mer frequency, TF over GST control); with ELF5, 1.1 fold enrichment (6-mer frequency, TF over GST control). Also, the binding signal in the assay with ETV3 is 1.1 fold enrichment (6-mer frequency, TF over GST control); with ETV6, 1.17 fold enrichment (6-mer frequency, TF over GST control).
As to TGGCAC, the binding signal with ERF was 1.21 fold enrichment (6-mer frequency, TF over GST control); in the assay with ETV3L it was 1.2 fold enrichment (6-mer frequency, TF over GST control); with ETS2 it was 1.14 fold enrichment (6-mer frequency, TF over GST control); in the assay with SPDEF it was 1.12 fold enrichment (6-mer frequency, TF over GST control); with ETV7, 1.18 fold enrichment (6-mer frequency, TF over GST control); with ELF5, 1.05 fold enrichment (6-mer frequency, TF over GST control). The binding signal was 1.19 fold enrichment (6-mer frequency, TF over GST control) with ETV3 and 1.16 fold enrichment (6-mer frequency, TF over GST control) with ETV6.
As to CGATCC, the binding signal with ERF was 1.33 fold enrichment (6-mer frequency, TF over GST control); with ETV3L, 1.18 fold enrichment (6-mer frequency, TF over GST control); with ETS2, 1.2 fold enrichment (6-mer frequency, TF over GST control); with SPDEF it was 1.4 fold enrichment (6-mer frequency, TF over GST control); in the assay with ETV7, 1.1 fold enrichment (6-mer frequency, TF over GST control); in the assay with ELF5, 1.2 fold enrichment (6-mer frequency, TF over GST control). The binding signal was 1.24 fold enrichment (6-mer frequency, TF over GST control) with ETV3 and 1.23 fold enrichment (6-mer frequency, TF over GST control) with ETV6.
On to GACCTA, for which the binding signal with ERF was 1.09 fold enrichment (6-mer frequency, TF over GST control); in the assay with ETV3L, 1.31 fold enrichment (6-mer frequency, TF over GST control); with ETS2, 1.19 fold enrichment (6-mer frequency, TF over GST control); with SPDEF, 1.13 fold enrichment (6-mer frequency, TF over GST control); with ETV7, 1.2 fold enrichment (6-mer frequency, TF over GST control); with ELF5, 1.15 fold enrichment (6-mer frequency, TF over GST control). In addition, the binding signal is 1.07 fold enrichment (6-mer frequency, TF over GST control) with ETV3 and 1.22 fold enrichment (6-mer frequency, TF over GST control) with ETV6.
